Experimental data as given in PubChem BioAssay.
Activity calls are given as the source filed them.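 The calls were made as follows, unless noted: active = visual image review flags a hit and inhibition of aggregation exceeds 20%; inconclusive = visual hit but inhibition at or below 20%; inactive = no hit on visual image review.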

How the values were obtained:
[1] = inhibitors of TNFa-induced NFkB p65 translocation, primary screen, imaging, HUVEC, MLSMR starter and 10KST1 sets (AID 438;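 active = inhibition above 20% together with a positive visual image hit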;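 also: compound added about 3h40 before a 20 min TNFalpha stimulation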;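 as to inhibition: signal is the nuclear over cytoplasmic p65 intensity ratio per well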); conditions: HUVEC TNFa-induced p65 nuclear translocation; cell count: measured here: nuclei count (cytotoxicity indicator), at 2.08 µM; inhibition: at 2 µM, stronger effect = higher value, 0% TNFa-plus-vehicle, 100% no-TNFa wells
[2] = inhibitors of mutant huntingtin aggregation, primary screen, imaging, exon1htt(103Q)mCFP cells, high-content imaging (AID 483); conditions: exon1htt(103Q)mCFP cell line, aggregate imaging, at 2 µM; inhibition of aggregation: stronger effect = higher value; nuclei count: measured here: cell count, toxicity;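 also: compound exposure lasted 3 days before fixation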;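 as to nuclei count: percent of the per-plate median nuclei count of sample wells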
[3] = inhibitors of E-selectin induction by TNFa, primary screen, imaging, HUVEC, immunofluorescence, MLSMR starter and 10KST1 sets (AID 487;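 active = visually confirmed hit in the image check and inhibition above 20%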;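 as to inhibition: signal is fraction of cell area covered by stained E-selectin grains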;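 as to nuclei count: 100% = median nuclei count of all wells on the same plate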); conditions: HUVEC TNFalpha-induced E-selectin immunofluorescence imaging, at 2 µM; inhibition: stronger effect = higher value; nuclei count: measured here: cell number, toxicity
[4] = molecular target: Voltage-gated potassium channel subunit beta-2 (Rattus norvegicus) (UniProt P62483); assay: KvBeta enzyme negative modulators, primary screen, biochemical, NADPH fluorescence (AID 622;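 active = fluorescence slope higher than the sample average by over 3 SD, cut at about -0.22 in these data, passing the limit was not always enough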;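 also: slope of raw intensity against log time taken from 70 to 1610 s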); conditions: recombinant KvBeta, 4-cyanobenzaldehyde reduction, at 10 µM, stronger effect = higher value
Voltage-gated potassium channel subunit beta-2 (Rattus norvegicus), sequence (P62483 whole entry, looked up): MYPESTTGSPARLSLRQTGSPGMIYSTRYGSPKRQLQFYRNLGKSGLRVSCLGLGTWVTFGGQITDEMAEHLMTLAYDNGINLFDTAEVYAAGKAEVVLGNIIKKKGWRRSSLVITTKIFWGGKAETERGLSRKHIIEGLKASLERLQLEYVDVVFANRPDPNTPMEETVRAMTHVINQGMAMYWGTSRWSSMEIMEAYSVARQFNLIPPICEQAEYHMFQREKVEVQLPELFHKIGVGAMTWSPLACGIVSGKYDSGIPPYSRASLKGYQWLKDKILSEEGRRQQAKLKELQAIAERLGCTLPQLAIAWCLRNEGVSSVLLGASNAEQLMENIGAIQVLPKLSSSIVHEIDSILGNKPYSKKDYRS

[5] = molecular target: Voltage-gated potassium channel subunit beta-2 (Rattus norvegicus) (UniProt P62483); assay: KvBeta positive modulators, primary screen, biochemical, NADPH fluorescence (AID 623;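 active = NADPH fluorescence slope more negative than the mean of all samples by about 3 SD, 99.7% confidence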;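 also: fluorescence intensity change per second fitted from 20 to 320 s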); conditions: Recombinant KvBeta, NADPH fluorescence decrease slope, 10 min; at 10 µM; stronger effect = lower value
[6] = molecular target: Alpha-2C adrenergic receptor (Homo sapiens) (UniProt P18825); assay: modulators of alpha2C/GIRK thallium flux, primary screen, cell-based, HEK293 alpha2C/GIRK1/2 (AID 624;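 active = fluorescence slope after compound addition differing from the mean of all screened samples at 99.7% confidence, in either direction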;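 also: slope of fluorescence ratio to pre-addition baseline per second over 15 to 24 s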); conditions: thallium flux BTC fluorescence, at 10 µM, actives lie on both sides
Alpha-2C adrenergic receptor (Homo sapiens), sequence (P18825 whole entry, looked up): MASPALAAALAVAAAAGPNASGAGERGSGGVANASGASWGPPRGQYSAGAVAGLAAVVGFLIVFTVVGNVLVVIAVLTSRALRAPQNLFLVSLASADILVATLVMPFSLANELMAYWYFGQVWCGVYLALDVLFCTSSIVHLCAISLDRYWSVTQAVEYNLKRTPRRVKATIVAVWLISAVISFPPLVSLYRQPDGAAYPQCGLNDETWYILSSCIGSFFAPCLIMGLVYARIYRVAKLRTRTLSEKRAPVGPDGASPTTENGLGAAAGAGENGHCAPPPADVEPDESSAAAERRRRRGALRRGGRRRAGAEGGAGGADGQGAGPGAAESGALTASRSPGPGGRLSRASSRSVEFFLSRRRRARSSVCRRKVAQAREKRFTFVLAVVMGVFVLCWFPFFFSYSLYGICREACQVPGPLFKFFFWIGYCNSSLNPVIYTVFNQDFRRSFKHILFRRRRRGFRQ

[7] = inhibitors of Sendai virus-induced IRF3 signaling, primary screen, TLR/RLR signaling modifier project, cell-based, Sendai virus stimulus, luciferase, 10K MLSCN set (AID 602276;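 active = inhibition at or above 50% at 10 µM; inactive = inhibition below 50%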;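 also: firefly luciferase from ISG56 promoter only with Renilla not read in this screen; 0% = Sendai virus plus DMSO and 100% = medium plus DMSO without virus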); conditions: HEK293 RL24 IRF3 luciferase reporter, at 10 µM, stronger effect = higher value
[8] = inhibitors of poly I:C-induced TLR3 signaling, primary screen, cell-based, poly I:C stimulus, luciferase, 10K MLSCN set (AID 602277;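 active = inhibition of the reporter signal at or above 50%; inactive = inhibition below 50%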); conditions: HEK293-TLR3 RL24 IRF3 luciferase reporter, at 10 µM, stronger effect = higher value

SMILES	cell count [1]	inhibition [1]	inhibition of aggregation [2]	nuclei count [2]	inhibition [3]	nuclei count [3]	fluorescence slope [4]	NADPH fluorescence slope [5]	slope [6]	inhibition [7]	inhibition [8]
CCOc1cccc(C(=O)N(Cc2ccco2)C2CCS(=O)(=O)C2)c1 (stereo not drawn)	609	9.6% (inactive)	2.4% (inactive)	107%	-9.8% (inactive)	110%	-0.342 (inactive)	-6.1e-05 (inactive)	0.00467 (inactive)	11.5% (inactive)	13.7% (inactive)
COc1ccc2cc3cc(C(=O)NCC4CCCO4)oc3nc2c1 (stereo not drawn)	323	-7.8% (inactive)	3.3% (inactive)	56.8%	-20.5% (inactive)	108%	-0.0444 (active)	-1.4e-06 (inactive)	0.00645 (inactive)	-11.2% (inactive)	-36.3% (inactive)
O=C(Nc1ccc(N2CCOCC2)cc1)c1cc2ccccc2o1	775	-1.9% (inactive)	7.2% (inactive)	106%	-29.4% (inactive)	97.9%	-0.479 (inactive)	1.9e-05 (inactive)	0.003 (inactive)	-72.9% (inactive)	-187% (inactive)
Cc1ccc2nc(-c3ccccn3)cc(C(=O)N3CCN(c4ncccn4)CC3)c2c1	367	-5.9% (inactive)	0% (inactive)	107%	6% (inactive)	115%	-0.346 (inactive)	-5.1e-05 (inactive)	0.00536 (inactive)	4.96% (inactive)	8.03% (inactive)
COc1ccc(N2CCN(C(c3ccccc3)c3sc4nc(C)nn4c3O)CC2)cc1 (stereo not drawn)	694	-12.9% (inactive)	-0.9% (inactive)	112%	-21.7% (inactive)	96.4%	-0.452 (inactive)	-4.8e-05 (inactive)	0.00526 (inactive)	8.1% (inactive)	11.1% (inactive)
Brc1ccccc1-c1nc(-c2ccccc2)no1	428	2.3% (inactive)	-23% (inactive)	94%	-25.4% (inactive)	114%	-0.45 (inactive)	2.8e-05 (inactive)	0.00389 (inactive)	-15.5% (inactive)	-39.8% (inactive)
O=C(NC1CCCC1)C1CCCN(S(=O)(=O)c2cccc3cccnc23)C1 (stereo not drawn)	617	6.6% (inactive)	3.4% (inactive)	107%	-68.3% (inactive)	132%	-0.594 (inactive)	-3.8e-05 (inactive)	0.00653 (inactive)	-0.271% (inactive)	28.5% (inactive)
C/C=C/Cn1c(SCCCc2ccccc2)nc2c1c(=O)[nH]c(=O)n2C	658	-6.4% (inactive)	-13.8% (inactive)	101%	-13.9% (inactive)	102%	-0.517 (inactive)	-1.9e-05 (inactive)	0.00629 (inactive)	1.4% (inactive)	5.27% (inactive)
CCN=C1SC(CC(=O)Nc2ccccc2OCC)C(=O)N1CC (stereo not drawn)	613	-14.1% (inactive)	-12.5% (inactive)	100%	0.9% (inactive)	92.3%	-0.488 (inactive)	-3.2e-05 (inactive)	0.00493 (inactive)	12.4% (inactive)	20.8% (inactive)
Cc1c(C(=O)OCC(C)C)[nH]c2c1C(=O)CC(c1ccco1)C2 (stereo not drawn)	464	8.4% (inactive)	-226% (inactive)	4%	-91.9% (inactive)	96.5%	-0.492 (inactive)	-3.2e-07 (inactive)	0.00635 (inactive)	75.6% (active)	76.5% (active)
Cn1c(SCc2nnc3n2CCCCC3)nc2ccccc21	252	-15.3% (inactive)	-3.3% (inactive)	94.7%	-94.2% (inactive)	127%	-0.433 (inactive)	-2.7e-05 (inactive)	0.00588 (inactive)	14% (inactive)	20% (inactive)
CCOc1ccc(OCC)c(NC(=O)C2CCN(c3ncccn3)CC2)c1	588	-14.2% (inactive)	10.9% (inactive)	103%	-43.7% (inactive)	113%	-0.421 (inactive)	-5.1e-05 (inactive)	0.0054 (inactive)	8.17% (inactive)	11.1% (inactive)
Cc1cnc(C(=O)OCC(=O)Nc2ccc(Cl)cc2Cl)cn1	738	8.7% (inactive)	-16.9% (inactive)	119%	-37% (inactive)	94.9%	-0.51 (inactive)	-5.1e-05 (inactive)	0.00552 (inactive)	10.9% (inactive)	14.7% (inactive)
CC(=O)c1c(C)nn(C(C)CC(=O)O)c1C (stereo not drawn)	784	-12.6% (inactive)	5.2% (inactive)	114%	-27.1% (inactive)	99%	-0.509 (inactive)	-2.6e-05 (inactive)	0.00713 (inactive)	8.2% (inactive)	19.7% (inactive)
Cc1ccc(OCc2nnc(SCC(=O)N3CCOCC3)n2C)cc1	594	-12.9% (inactive)	6.8% (inactive)	104%	-58.9% (inactive)	116%	-0.372 (inactive)	-1.9e-05 (inactive)	0.00543 (inactive)	-1.5% (inactive)	6.14% (inactive)
CCc1ccc(N2CC34C=CC(O3)C(C(=O)OC)C4C2=O)cc1 (stereo not drawn)	535	4% (inactive)	11.3% (inactive)	85.3%	-7.9% (inactive)	101%	-0.589 (inactive)	6.6e-06 (inactive)	0.00784 (inactive)	7.96% (inactive)	30.4% (inactive)
COCCNC(=O)CCc1nc(-c2ccccc2)no1	294	-5% (inactive)	-9.3% (inactive)	103%	-98.3% (inactive)	123%	-0.504 (inactive)	2.6e-05 (inactive)	0.00646 (inactive)	18.6% (inactive)	16.3% (inactive)
CC(=O)c1ccccc1NS(=O)(=O)c1c(C)nn(-c2ccccc2)c1C	580	-2.4% (inactive)	2.3% (inactive)	113%	-74.1% (inactive)	92.7%	-0.308 (inactive)	-5e-05 (inactive)	0.00448 (inactive)	-4.38% (inactive)	98.9% (active)
Cc1cc(C)c(NC(=O)Cn2cc3c(n2)CCCC3)c(C)c1	738	-7.9% (inactive)	-4.1% (inactive)	76.3%	-1.2% (inactive)	110%	-0.515 (inactive)	-2e-05 (inactive)	0.00662 (inactive)	26.1% (inactive)	11.6% (inactive)
CN(CC(=O)NCCC1=CCCCC1)S(=O)(=O)c1ccc2c(c1)CCC(=O)N2	603	16.1% (inactive)	19% (inactive)	111%	-110% (inactive)	141%	-0.505 (inactive)	1.1e-05 (inactive)	0.00584 (inactive)	-4.9% (inactive)	16.8% (inactive)
Cc1nc(SCCC(=O)O)c2ccccc2n1	310	-2.5% (inactive)	9.6% (inactive)	112%	40.9% (inactive)	105%	-0.261 (inactive)	-2.6e-06 (inactive)	0.00515 (inactive)	11.6% (inactive)	18.5% (inactive)
COc1cccc(N2CCN(C(=O)C3C4C=CC5(CN(Cc6ccccc6Cl)C(=O)C35)O4)CC2)c1 (stereo not drawn)	606	-11.6% (inactive)	-3% (inactive)	58.2%	-66.5% (inactive)	123%	-0.402 (inactive)	-3.2e-05 (inactive)	0.00266 (inactive)	-0.268% (inactive)	13.1% (inactive)
O=C(NCC1CCCO1)C1c2ccccc2C(=O)N1C1CCCCCC1 (stereo not drawn)	445	-9.2% (inactive)	-4.3% (inactive)	101%	-38.3% (inactive)	109%	-0.621 (inactive)	2.7e-06 (inactive)	0.00613 (inactive)	11.3% (inactive)	15.1% (inactive)
O=C(CN1CCOCC1)N1CCCc2c1c(=O)oc1ccc(OCc3ccccc3)cc21	427	7.3% (inactive)	5.6% (inactive)	109%	-40.7% (inactive)	109%	-0.589 (inactive)	-4.6e-05 (inactive)	0.00267 (inactive)	-0.877% (inactive)	9.59% (inactive)
Cc1ccnc(SCCn2c(N3CCCCC3)nc3c2c(=O)n(C)c(=O)n3C)n1	249	4.4% (inactive)	-9.4% (inactive)	93.5%	-49.1% (inactive)	107%	-0.319 (inactive)	1.8e-05 (inactive)	0.00339 (inactive)	10.1% (inactive)	36.5% (inactive)
O=C(C1CCCN(S(=O)(=O)c2cccs2)C1)N1CCc2ccccc2C1 (stereo not drawn)	668	-3.6% (inactive)	-29.8% (inactive)	119%	-53.2% (inactive)	109%	-0.586 (inactive)	-5.1e-05 (inactive)	0.0027 (inactive)	13.1% (inactive)	14.2% (inactive)
Nn1c(SCC(=O)Nc2ccc3c(c2)OCO3)nnc1C1CC1	363	4.8% (inactive)	0.8% (inactive)	100%	-16% (inactive)	111%	-0.574 (inactive)	-5.7e-05 (inactive)	0.00672 (inactive)	4.52% (inactive)	17.1% (inactive)
COc1ccc(OCC(=O)N2CC3(C)CC2CC(C)(C)C3)cc1 (stereo not drawn)	403	-0.6% (inactive)	-6.4% (inactive)	122%	-55.8% (inactive)	97.4%	-0.495 (inactive)	-6.6e-06 (inactive)	0.004 (inactive)	20% (inactive)	26.7% (inactive)
